We go through 34 compounds from PubChem BioAssay AID488984 (The Scripps Research Institute Molecular Screening Center, 2010).

Calls of active or inactive are those of the source. Cut-off read from the data, not from the text of the source: active = inhibition above about 55%; inactive = the rest.

The test system of this test is SARS coronavirus 3C-like protease (3CLpro, nsp5). The test is described as follows: blockers of SARS 3CLpro activity – biochemical, fluorescence, set 2, late-stage follow-up (AID 488984). The note with it: recombinant 3CLpro, fluorogenic peptide cleavage; at 100 µM; hits give high values.
Turning to `CC(C)(C)NC(=O)C(c1ccsc1)N(C(=O)c1ccc(C#N)cc1)C1CC1` (centres undefined), the inhibition was 11.2% (inactive).
Take `CC(C)(C)NC(=O)C(c1cccnc1)N(C(=O)Cc1cccnc1)c1ccc(C(C)(C)C)cc1` (centres undefined): the inhibition is 20.2% (inactive).
Next, `CC(C)c1ccc(N(C(=O)c2ccco2)C(C(=O)NC(C)(C)C)c2ccsc2)cc1` (centres undefined): 6.57% (inactive).
As to `Cc1nc2ccccc2n1CC(=O)N(c1ccc(C(C)(C)C)cc1)C(C(=O)NC(C)(C)C)c1ccsc1` (centres undefined), the inhibition is 2.02% (inactive).
Consider `CC(C)(C)NC(=O)C(c1ccsc1)N(C(=O)c1ccc(C(F)(F)F)nc1)C1CC1` (centres undefined), for which the inhibition was 11.3% (inactive).
Regarding `CC(C)C(=O)Nc1ccc(N(C(=O)Cn2cnc3ccccc32)C(C(=O)NC(C)(C)C)c2ccsc2)cc1` (centres undefined), the inhibition is 59.8% (active).
As for `CC(C)(C)NC(=O)C(c1cccnc1)N(C(=O)c1cccc2c1CCCC2)C1CC1` (centres undefined), the figure is 8.14% (inactive).
Next, `CC(C)(C)NC(=O)C(c1ccsc1)N(C(=O)c1ccc(C#N)cc1)c1ccc(OCF)cc1` (centres undefined): 17.8% (inactive); `CC(C)(C)NC(=O)C(c1ccsc1)N(C(=O)c1ccco1)c1ccc(F)cc1` (centres undefined): 11.2% (inactive).
As for `Cc1nccn1CC(=O)N(c1ccc(N)cc1)C(C(=O)NC(C)(C)C)c1ccsc1` (centres undefined), the figure is 6.79% (inactive); as for `CC(C)c1ccc(N(C(=O)c2n[nH]c3ccccc23)C(C(=O)NC(C)(C)C)c2ccsc2)cc1` (centres undefined), 7.3% (inactive); as for `CC(C)(C)NC(=O)C(c1ccsc1)N(C(=O)c1cccc2c1CCCC2)C1CC1` (centres undefined), 34.6% (inactive).
Regarding `CCC(=O)Nc1ccc(N(C(=O)Cn2nnc3ccccc32)C(C(=O)NC(C)(C)C)c2ccsc2)cc1` (centres undefined), the inhibition was 94.2% (active).
`CC(C)(C)NC(=O)C(c1ccsc1)N(C(=O)Cc1cccc2ccccc12)c1ccc(C(C)(C)C)cc1` (centres undefined): the inhibition is 22.3% (inactive).
As to `CC(C)(C)NC(=O)C(c1cccnc1)N(C(=O)c1ccc(C(F)(F)F)nc1)c1ccc(OCF)cc1` (centres undefined), the inhibition was 13.7% (inactive).
Regarding `CC(C)(C)NC(=O)C(c1ccsc1)N(C(=O)c1ccco1)C1CC1` (centres undefined), the inhibition is 7.74% (inactive).
As for `CC(C)(C)NC(=O)C(c1ccsc1)N(C(=O)c1ccc(C#N)cc1)c1ccc(F)cc1` (centres undefined), the figure is 17.4% (inactive); as for `CCC(=O)Nc1ccc(N(C(=O)Cn2ccnc2C)C(C(=O)NC(C)(C)C)c2ccsc2)cc1` (centres undefined), 5.34% (inactive); as for `CC(C)(C)NC(=O)C(c1cccnc1)N(C(=O)Cc1c[nH]c2ccccc12)C1CC1` (centres undefined), 8.97% (inactive).
On to `CCC(=O)Nc1ccc(N(C(=O)Cn2cnc3ccccc32)C(C(=O)NC(C)(C)C)c2ccsc2)cc1` (centres undefined), for which the inhibition is 61.1% (active).
Regarding `CC(C)(C)NC(=O)C(c1cccnc1)N(C(=O)c1ccco1)c1ccc(OC(F)F)cc1` (centres undefined), the inhibition was 45.5% (inactive).
Regarding `CC(C)c1ccc(N(C(=O)c2ccc(C(F)(F)F)nc2)C(C(=O)NC(C)(C)C)c2ccsc2)cc1` (centres undefined), the inhibition was 8.21% (inactive).
Consider `CC(C)(C)NC(=O)C(c1cccnc1)N(C(=O)c1ccco1)c1ccc(F)cc1` (centres undefined), for which the inhibition is -4.66% (inactive).
Turning to `CC(C)(C)NC(=O)C(c1cccnc1)N(C(=O)c1cccc2c1CCCC2)c1ccc(F)cc1` (centres undefined), the inhibition was 12% (inactive).
With `CC(C)(C)NC(=O)C(c1cccnc1)N(C(=O)c1ccc(C(F)(F)F)nc1)c1ccc(F)cc1` (centres undefined), the inhibition was 10.5% (inactive).
In the case of `CC(=O)Nc1ccc(N(C(=O)Cn2cnc3ccccc32)C(C(=O)NC(C)(C)C)c2ccsc2)cc1` (centres undefined), the inhibition was 2.63% (inactive).
With `CC(C)(C)NC(=O)C(c1cccnc1)N(C(=O)Cc1cccnc1)c1ccc(OCF)cc1` (centres undefined), the inhibition was 18.7% (inactive).
In the case of `CC(C)(C)NC(=O)C(c1ccsc1)N(C(=O)c1ccco1)c1ccc(C(C)(C)C)cc1` (centres undefined), the inhibition was 19.5% (inactive).
Next, `CC(C)(C)NC(=O)C(c1cccnc1)N(C(=O)Cc1cccc2ccccc12)C1CC1` (centres undefined): 2.44% (inactive); `CC(C)c1ccc(N(C(=O)c2ccco2)C(C(=O)NC(C)(C)C)c2cccnc2)cc1` (centres undefined): 65.6% (active).
Turning to `CC(=O)Nc1ccc(N(C(=O)Cn2c(C)nc3ccccc32)C(C(=O)NC(C)(C)C)c2ccsc2)cc1` (centres undefined), the inhibition is 2.27% (inactive).
Consider `CC(C)(C)NC(=O)C(c1ccsc1)N(C(=O)Cn1cnc2ccccc21)c1ccc(N)cc1` (centres undefined), for which the inhibition is 12.6% (inactive).
Regarding `CC(C)(C)NC(=O)C(c1cccnc1)N(C(=O)c1ccc(C#N)cc1)c1ccc(F)cc1` (centres undefined), the inhibition was -13.5% (inactive).
Regarding `CC(C)(C)NC(=O)C(c1ccsc1)N(C(=O)c1cccc2c1CCCC2)c1ccc(F)cc1` (centres undefined), the inhibition is 14.4% (inactive).
